From ChEMBL document CHEMBL1157539, “Thousands of chemical starting points for antimalarial lead identification” (Nature, 2010)

test system: HepG2; experiment: GSK_TCMDC: Percent inhibition of human HepG2 cell line. Test compounds present at 10uM.; type: functional

Question: For CC(C)NCc1cccc(-c2ccc(NS(=O)(=O)c3cccc4cccnc34)cc2)c1.O=C(O)C(F)(F)F, which Inhibition is on record?
Answer: The Inhibition was 21%.

Question: COc1ccc(Br)cc1C1Nc2ccc3ccccc3c2C2=C1C(=O)CC(c1ccccc1)C2 (stereo not given) was tested. Which Inhibition did it give?
Answer: The Inhibition was 25%.

Question: How did the Inhibition turn out when COc1ccc(-c2cccc(NC(=O)c3ccc(C#N)cc3)c2)cc1CNC(C)C.O=C(O)C(F)(F)F was run?
Answer: Its Inhibition is 25%.

Question: How did the Inhibition turn out when O=C(Nc1cccc(-c2cccc(CN3CCCC3)c2)c1)c1cccc(Cl)c1.O=C(O)C(F)(F)F was run?
Answer: Its Inhibition is 44%.

Question: How did the Inhibition turn out when CCn1c(Sc2ccc([N+](=O)[O-])c(C#N)c2)nnc1-c1cccc(Cl)c1 was run?
Answer: The Inhibition was 8%.

Question: With Oc1ccccc1CN(CCCN(Cc1ccccn1)Cc1ccccc1O)Cc1ccccn1 as the compound, how does the Inhibition read?
Answer: The Inhibition was 64%.

Question: For CC(=O)Nc1cccc(CNc2cc(C)nc(Nc3ccc(C)cc3)n2)c1, which Inhibition is on record?
Answer: Its Inhibition is 18%.

Question: With O=C(NC1CCN(CCC(NC(=O)c2ccccc2)c2ccc(Cl)c(Cl)c2)CC1)c1ccc(Cl)cc1 (stereo not given) as the compound, how does the Inhibition read?
Answer: Its Inhibition is 17%.

Question: For Cc1ccc(F)c(OCC2CCN(c3ccc(C(=O)NC4CC4)cn3)CC2)c1, which Inhibition is on record?
Answer: Its Inhibition is 4%.

Question: Which Inhibition does the source give for CCCCCC(=O)N1CCOC(CCN2CCc3c(c4ccccc4n3C)C2)(c2ccc(Cl)c(Cl)c2)C1 (stereo not given) here?
Answer: The Inhibition was 24%.

Question: How did the Inhibition turn out when CC(C)C[C@H](NC(=O)c1cccc(F)c1)C(=O)N[C@H](/C=N/NC(=O)c1ccccc1)CCc1ccccc1 was run?
Answer: Its Inhibition is 0%.

Question: O=C(/C=C/c1ccc(I)cc1)NCCCCCN1CCC(c2c[nH]c3ccccc23)CC1 was tested. Which Inhibition did it give?
Answer: Its Inhibition is 43%.

Question: How did the Inhibition turn out when Cc1c[nH]c2cc(/C=C/C(=O)NC3CCC(CCN4CCc5ccc(C#N)cc5CC4)CC3)ccc12.Cl (stereo not given) was run?
Answer: Its Inhibition is 0%.

Question: With CC1CCCN(C(=O)c2cc(-c3ccccn3)nc3c(Cl)cccc23)C1 (stereo not given) as the compound, how does the Inhibition read?
Answer: The Inhibition was 2%.

Question: How did the Inhibition turn out when COc1ccc2ncc(F)c(CCN3C4CCC3CC(NCc3cc5c(cn3)OCS5)C4)c2n1.Cl (stereo not given) was run?
Answer: Its Inhibition is 15%.

Question: Which Inhibition does the source give for Cl.N=C(N)c1ccc2[nH]c(SCc3ccccc3)nc2c1 here?
Answer: The Inhibition was 0%.

Question: Which Inhibition does the source give for O=c1cc(NCCCNCc2cccc(I)c2)[nH]c2ccccc12 here?
Answer: The Inhibition was 10%.

Question: How did the Inhibition turn out when Cc1cccc2nc(-c3cccc(-c4ccc(NC(=O)c5cccnc5)cc4)c3)[nH]c12 was run?
Answer: The Inhibition was 64%.

Question: For O=C(NCCc1cccc(Cl)c1Cl)c1cnc(N2CCN(c3ccncc3)CC2)c(Cl)c1.O=C(O)C(F)(F)F, which Inhibition is on record?
Answer: Its Inhibition is 47%.

Question: Cc1ccccc1N1CCN(c2ccc(C(=O)NC(C)C)cn2)CC1.O=C(O)C(F)(F)F was tested. Which Inhibition did it give?
Answer: The Inhibition was 13%.

Question: With Cc1cc(NCCc2cccc(F)c2)nc(NC(=N)Nc2cccc(C(F)(F)F)c2)n1 as the compound, how does the Inhibition read?
Answer: The Inhibition was 42%.

Question: Which Inhibition does the source give for CS(=O)(=O)NCCCNCc1ccc(-c2cccc(-c3nc4cc(F)ccc4[nH]3)c2)cc1.O=C(O)C(F)(F)F here?
Answer: Its Inhibition is 15%.

Question: With Clc1ccccc1CCNCC1CCN(CC2CCCCC2)CC1.O=C(O)C(F)(F)F as the compound, how does the Inhibition read?
Answer: Its Inhibition is 45%.

Question: O=C(Nc1ccc(C(F)(F)F)cc1)Nc1ccccc1N1CCNCC1.O=C(O)C(F)(F)F was tested. Which Inhibition did it give?
Answer: The Inhibition was 39%.

Question: COc1cc(CN2CCC(CO)(Cc3cccc(C(F)(F)F)c3)CC2)c(Cl)cc1O was tested. Which Inhibition did it give?
Answer: Its Inhibition is 12%.

Question: How did the Inhibition turn out when CC(C)(C)CCN1CCC(CNC(=O)c2cc(-c3cccc(C(F)(F)F)c3)cs2)C1.O=C(O)C(F)(F)F (stereo not given) was run?
Answer: The Inhibition was 47%.

Question: For Cc1ccc(NC(=O)NC2CCN(c3ccnc4ccccc34)CC2)cc1.O=C(O)C(F)(F)F, which Inhibition is on record?
Answer: Its Inhibition is 21%.

Question: For Br.CCCOc1ccc(CCCON2C(N)=NC(N)=NC2(C)C)cc1, which Inhibition is on record?
Answer: The Inhibition was 65%.

Question: How did the Inhibition turn out when N#Cc1ccc(-c2ccc(C(=O)NCCCCN3CCC(c4cc(Br)c5c(c4OCC(N)=O)CCCC5)CC3)cc2)cc1 was run?
Answer: Its Inhibition is 23%.

Question: With CN1CCN(c2ccc(Nc3c4ccccc4nc4ccccc34)cc2)CC1 as the compound, how does the Inhibition read?
Answer: The Inhibition was 0%.

Question: Which Inhibition does the source give for CCN1CCC(NCc2ccc(-c3ccc(Cl)s3)cc2)CC1 here?
Answer: The Inhibition was 42%.

Question: How did the Inhibition turn out when CCCc1cc(NC2CCN(C)CC2)nc(Nc2ccc(F)cc2)n1 was run?
Answer: The Inhibition was 20%.

Question: CCCCNCc1ccc(-c2nc(CN(CCCN3CCN(C)CC3)C(=O)Nc3cccc(Cl)c3)cs2)cc1.O=C(O)C(F)(F)F was tested. Which Inhibition did it give?
Answer: Its Inhibition is 35%.

Question: With Cc1cccc2nc(-c3cccc(-c4cccc(NC(=O)Nc5ccsc5)c4)c3)[nH]c12 as the compound, how does the Inhibition read?
Answer: The Inhibition was 15%.

Question: Which Inhibition does the source give for COc1ccc(CNc2ncnc3c2[nH]c2ccc(F)cc23)cc1 here?
Answer: Its Inhibition is 38%.

Question: Cl.Oc1cccc(-c2nc3cc(C4=NC5CCCCC5N4)ccc3[nH]2)c1 (stereo not given) was tested. Which Inhibition did it give?
Answer: Its Inhibition is 0%.

Question: With O=C(NCCCCCN1CCC(c2c[nH]c3ccccc23)CC1)Nc1ccc(I)cc1 as the compound, how does the Inhibition read?
Answer: Its Inhibition is 51%.

Question: Which Inhibition does the source give for CCCCOc1ccc(C(=O)C(CCC(CNC(C)(C)C)C(=O)c2ccc(OCCCC)cc2)CNC(C)(C)C)cc1.Cl (stereo not given) here?
Answer: The Inhibition was 100%.

Question: Which Inhibition does the source give for O=[N+]([O-])c1ccccc1/C=N/Nc1ccnc2ccc(C(F)(F)F)cc12 here?
Answer: Its Inhibition is 6%.

Question: How did the Inhibition turn out when COc1ccc(-c2cnc(N)c(-c3nc4cc(Br)ccc4[nH]3)c2)cc1.O=C(O)C(F)(F)F was run?
Answer: The Inhibition was 42%.
